A number with no mark means an inactive call. Calls of active or inactive are those of the source.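 Rule for the calls, unless noted: active = inhibition above the screen-wide mean plus 3 SD, about 51%; inactive = the rest.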
How the values were obtained:
[1] = yeast AGP1-GFP fluorescence change, single-dose – cell-based, flow cytometry, S. cerevisiae, cherry picks, confirmation (AID 2273;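 active = GFP response above 150% of the DMSO level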;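 note: median GFP channel fluorescence over the whole cell population gate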); conditions: S. cerevisiae AGP1-GFP strain, 3 h, at 10 µM
[2] = biological target: Integrin beta-1 (Homo sapiens) + Integrin alpha-4 (Homo sapiens) (UniProt P13612+P05556); assay: alpha4beta1 integrin LIBS antibody binding reduction – U937 cells, HUTS-21 mAb, flow cytometry, validation set, VLA-4 allosteric modulator project, pilot screen (AID 2674;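 active = inhibition above 50%, about 3 SD of the validation set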;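 note: antibody binding induced by the VLA-4 ligand LDV present at three times its Kd; 0% = LDV ligand with antibody and no compound and 100% = antibody without LDV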); conditions: HUTS-21 LIBS mAb binding, at 6.7 µM, hits give high values, binding induced by LDV ligand
Sequence of Integrin beta-1 (Homo sapiens) + Integrin alpha-4 (Homo sapiens) (P05556 whole entry, looked up): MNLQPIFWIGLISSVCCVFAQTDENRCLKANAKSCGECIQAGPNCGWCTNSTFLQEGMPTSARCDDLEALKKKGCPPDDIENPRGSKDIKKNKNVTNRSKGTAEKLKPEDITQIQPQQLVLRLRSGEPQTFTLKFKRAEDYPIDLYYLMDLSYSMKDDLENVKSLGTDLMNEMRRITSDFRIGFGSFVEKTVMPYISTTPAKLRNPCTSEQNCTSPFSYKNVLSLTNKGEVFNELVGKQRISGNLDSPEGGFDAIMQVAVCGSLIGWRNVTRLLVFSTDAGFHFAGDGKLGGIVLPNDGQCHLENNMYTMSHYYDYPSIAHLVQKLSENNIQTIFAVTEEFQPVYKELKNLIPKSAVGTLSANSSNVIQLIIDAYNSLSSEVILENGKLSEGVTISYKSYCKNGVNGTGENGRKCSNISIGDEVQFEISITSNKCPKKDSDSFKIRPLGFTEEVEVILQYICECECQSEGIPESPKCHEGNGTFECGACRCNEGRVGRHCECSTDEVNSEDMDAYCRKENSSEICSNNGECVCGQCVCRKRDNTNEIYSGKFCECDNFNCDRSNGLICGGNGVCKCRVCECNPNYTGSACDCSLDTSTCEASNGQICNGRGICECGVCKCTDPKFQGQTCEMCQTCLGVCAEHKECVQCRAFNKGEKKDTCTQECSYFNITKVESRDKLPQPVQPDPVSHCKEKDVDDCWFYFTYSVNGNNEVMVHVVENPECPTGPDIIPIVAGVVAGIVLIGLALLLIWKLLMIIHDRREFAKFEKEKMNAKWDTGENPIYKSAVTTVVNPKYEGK
Sequence of Integrin beta-1 (Homo sapiens) + Integrin alpha-4 (Homo sapiens) (P13612 whole entry, looked up): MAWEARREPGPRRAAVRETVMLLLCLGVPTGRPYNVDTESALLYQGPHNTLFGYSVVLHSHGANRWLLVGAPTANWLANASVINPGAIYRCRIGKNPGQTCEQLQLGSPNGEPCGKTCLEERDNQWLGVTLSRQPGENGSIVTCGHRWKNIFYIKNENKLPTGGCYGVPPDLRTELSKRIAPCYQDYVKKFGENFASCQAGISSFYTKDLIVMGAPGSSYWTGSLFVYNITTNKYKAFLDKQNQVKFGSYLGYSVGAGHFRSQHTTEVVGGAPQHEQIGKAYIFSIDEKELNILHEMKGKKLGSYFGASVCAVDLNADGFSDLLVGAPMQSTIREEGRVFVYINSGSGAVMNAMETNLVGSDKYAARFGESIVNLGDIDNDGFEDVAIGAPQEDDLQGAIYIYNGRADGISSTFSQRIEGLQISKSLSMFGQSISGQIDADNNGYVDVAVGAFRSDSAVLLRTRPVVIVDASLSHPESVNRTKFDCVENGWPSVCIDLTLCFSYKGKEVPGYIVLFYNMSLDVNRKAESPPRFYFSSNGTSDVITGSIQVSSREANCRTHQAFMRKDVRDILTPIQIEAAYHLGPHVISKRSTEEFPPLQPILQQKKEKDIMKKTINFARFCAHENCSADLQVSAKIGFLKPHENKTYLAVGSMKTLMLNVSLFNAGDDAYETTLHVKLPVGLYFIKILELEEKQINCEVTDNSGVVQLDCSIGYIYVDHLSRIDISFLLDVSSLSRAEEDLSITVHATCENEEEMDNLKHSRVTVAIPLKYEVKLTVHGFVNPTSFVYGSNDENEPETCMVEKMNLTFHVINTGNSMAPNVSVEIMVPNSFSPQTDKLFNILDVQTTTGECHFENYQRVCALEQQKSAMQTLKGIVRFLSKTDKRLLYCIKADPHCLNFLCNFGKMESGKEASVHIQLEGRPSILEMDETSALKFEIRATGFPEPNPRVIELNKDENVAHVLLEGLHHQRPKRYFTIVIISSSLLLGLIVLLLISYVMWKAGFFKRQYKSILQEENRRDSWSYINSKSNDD

[3] = calorie-restriction mimetic ROS inhibitors, yeast – validation compound set, pilot screen (AID 2706;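 active = superoxide response below 65% of plate, a cut near 3 SD across the whole screen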;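 note: yeast exposed to compound for one week at 30 degrees C before staining; 100% = mean of all compound wells on the same plate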); conditions: S. cerevisiae aging, superoxide DHE fluorescence; at 10 µM; hits give low values
[4] = biological target: Beta-adrenergic receptor kinase 1 (Homo sapiens) (UniProt P25098); assay: GRK2 binders displacing RNA aptamer, biochemical, validation, human GRK2, bead flow cytometry (AID 488806;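 active = aptamer binding inhibition above 30%, about 3 SD of noise from non-fluorescent compounds; inactive = inhibition at or below 30%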); conditions: bead-bound GRK2, FAM-aptamer displacement, at 10 µM, hits give high values
Sequence of Beta-adrenergic receptor kinase 1 (Homo sapiens) (P25098 whole entry, looked up): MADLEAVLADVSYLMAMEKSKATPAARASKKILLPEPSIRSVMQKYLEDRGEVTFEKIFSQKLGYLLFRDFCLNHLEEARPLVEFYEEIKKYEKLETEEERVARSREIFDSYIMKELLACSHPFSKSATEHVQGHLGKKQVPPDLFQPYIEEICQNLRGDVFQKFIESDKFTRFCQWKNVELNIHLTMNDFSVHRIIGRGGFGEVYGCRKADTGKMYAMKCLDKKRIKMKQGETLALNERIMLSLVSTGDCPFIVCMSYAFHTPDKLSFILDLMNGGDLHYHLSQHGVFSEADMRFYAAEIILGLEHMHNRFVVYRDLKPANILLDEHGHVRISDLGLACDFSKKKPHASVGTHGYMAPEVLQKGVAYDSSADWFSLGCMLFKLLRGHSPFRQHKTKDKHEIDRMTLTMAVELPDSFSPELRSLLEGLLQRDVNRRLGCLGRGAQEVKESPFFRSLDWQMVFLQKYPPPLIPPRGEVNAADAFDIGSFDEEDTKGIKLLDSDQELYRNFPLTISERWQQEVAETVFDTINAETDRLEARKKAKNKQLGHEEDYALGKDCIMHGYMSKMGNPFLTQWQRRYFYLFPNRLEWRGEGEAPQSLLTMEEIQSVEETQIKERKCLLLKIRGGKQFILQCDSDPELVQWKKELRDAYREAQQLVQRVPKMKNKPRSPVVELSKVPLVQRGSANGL

[5] = biological target: Beta-2 adrenergic receptor (Homo sapiens) (UniProt P07550); assay: agonist-induced loss of surface beta2AR – cell-based, FAP fluorogen, flow cytometry, validation set, pilot screen (AID 504459;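 active = percent response above 42, roughly 3 SD of non-fluorescent test compounds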;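 note: agonist-driven loss of surface beta2AR via internalization measured by FAP dye flow cytometry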); conditions: Am2.2-beta2AR cells, at 10 µM, hits give high values
Sequence of Beta-2 adrenergic receptor (Homo sapiens) (P07550 whole entry, looked up): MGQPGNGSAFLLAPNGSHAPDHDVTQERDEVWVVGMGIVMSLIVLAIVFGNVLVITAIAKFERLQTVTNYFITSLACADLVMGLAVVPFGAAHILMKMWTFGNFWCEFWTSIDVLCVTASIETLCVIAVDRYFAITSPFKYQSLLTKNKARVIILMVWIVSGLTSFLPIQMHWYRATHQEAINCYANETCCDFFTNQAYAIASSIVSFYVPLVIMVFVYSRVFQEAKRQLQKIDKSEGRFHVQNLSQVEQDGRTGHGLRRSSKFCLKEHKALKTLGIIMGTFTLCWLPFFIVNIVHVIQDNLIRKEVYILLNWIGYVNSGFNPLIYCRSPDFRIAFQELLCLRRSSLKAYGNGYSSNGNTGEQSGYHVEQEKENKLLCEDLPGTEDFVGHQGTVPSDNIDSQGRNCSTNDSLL

[6] = biological target: AP-2 complex subunit beta (Homo sapiens) (UniProt P63010); assay: beta-arrestin/AP2 interaction blockers – biochemical, validation set, GST-AP2 beads, flow cytometry, pilot screen (AID 504541;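 active = inhibition above 54%, about 3 SD of non-fluorescent compounds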;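 note: AP2 carries R879A mutation and is captured from E. coli lysate; bead-bound FITC arrestin peptide fluorescence measuring arrestin peptide binding to AP2; 0% = DMSO wells and 100% = excess unlabeled arrestin peptide control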); conditions: FITC arrestin peptide, at 10 µM, hits give high values, AP2 beta2 appendage fragment, R879A mutant
Sequence of AP-2 complex subunit beta (Homo sapiens) (P63010 whole entry, looked up, the tested form may be a part, one chain of several): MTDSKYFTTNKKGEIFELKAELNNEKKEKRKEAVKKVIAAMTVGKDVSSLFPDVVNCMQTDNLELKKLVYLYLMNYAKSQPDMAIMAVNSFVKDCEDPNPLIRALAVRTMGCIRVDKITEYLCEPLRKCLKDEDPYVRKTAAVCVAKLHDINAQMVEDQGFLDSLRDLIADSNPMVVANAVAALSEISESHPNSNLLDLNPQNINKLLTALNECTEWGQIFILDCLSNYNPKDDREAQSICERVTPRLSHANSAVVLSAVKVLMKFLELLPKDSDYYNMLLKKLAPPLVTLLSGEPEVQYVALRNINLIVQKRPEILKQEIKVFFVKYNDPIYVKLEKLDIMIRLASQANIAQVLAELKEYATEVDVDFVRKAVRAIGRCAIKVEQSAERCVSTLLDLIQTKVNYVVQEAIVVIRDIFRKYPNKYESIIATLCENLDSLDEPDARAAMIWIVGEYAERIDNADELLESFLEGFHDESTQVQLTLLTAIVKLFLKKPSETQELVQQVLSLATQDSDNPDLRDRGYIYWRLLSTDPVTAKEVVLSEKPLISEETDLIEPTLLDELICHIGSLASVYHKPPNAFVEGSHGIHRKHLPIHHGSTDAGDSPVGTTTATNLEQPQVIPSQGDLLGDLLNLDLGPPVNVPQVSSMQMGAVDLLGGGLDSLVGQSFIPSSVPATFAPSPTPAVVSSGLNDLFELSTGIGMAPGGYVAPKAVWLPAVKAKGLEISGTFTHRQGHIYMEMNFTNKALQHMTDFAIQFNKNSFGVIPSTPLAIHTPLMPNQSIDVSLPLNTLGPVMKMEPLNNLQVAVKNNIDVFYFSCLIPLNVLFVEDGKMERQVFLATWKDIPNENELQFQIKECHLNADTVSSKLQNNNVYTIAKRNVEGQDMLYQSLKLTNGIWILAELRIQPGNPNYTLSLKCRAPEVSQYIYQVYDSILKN

[7] = cytosolic pH regulators acting via V-ATPase – S. cerevisiae, pHLuorin, HTS validation (AID 504600; in the data active = response above about 15%;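 note: plate controls were DMSO for no effect and reference compound for full effect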); conditions: V-ATPase proton transport, at 10 µM, hits give high values
[8] = tested on: anti-desmoglein-3 scFv antibody binding to human DSG3; assay: blockers of pathogenic pemphigus antibody–desmoglein-3 binding – biochemical, validation compound set, bead-based, flow cytometry, pilot screen (AID 588368;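 active = binding below the plate cutoff, the plate median minus 3 SD, with a reading above zero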;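 note: signal is the median channel fluorescence of bead-bound GFP antibody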); conditions: Protein G beads, DSG3-Fc, scFv-GFP binding, at 10 µM, hits give low values
[9] = Nile Red efflux blockade in pump-expressing yeast – validation compound set, multiplex, phenotypic, pilot screen (AID 588506;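 active = efflux inhibition above 0.42, the validation set average plus 4 SD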;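 note: Nile Red retained in cells so higher fluorescence means more efflux inhibition; 0 = negative control wells and 1 = enniatin B 25 µM full block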); conditions: S. cerevisiae pump-expressing triplex, Nile Red efflux flow cytometry; at 10 µM; hits give high values; the pumps come from Candida albicans
[10] = biological target: ATP-binding cassette sub-family B member 6 (Homo sapiens) (UniProt Q9NP58); assay: blockers of ABCB6-driven porphyrin uptake – K562-ABCB6 cells, flow cytometry, validation set, pilot screen (AID 588550); conditions: K562-ABCB6 porphyrin accumulation, 1 h, at 10 µM, hits give high values;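 note: 0% = DMSO wells and 100% = benzethonium chloride 70 µM positive control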
Sequence of ATP-binding cassette sub-family B member 6 (Homo sapiens) (Q9NP58 whole entry, looked up): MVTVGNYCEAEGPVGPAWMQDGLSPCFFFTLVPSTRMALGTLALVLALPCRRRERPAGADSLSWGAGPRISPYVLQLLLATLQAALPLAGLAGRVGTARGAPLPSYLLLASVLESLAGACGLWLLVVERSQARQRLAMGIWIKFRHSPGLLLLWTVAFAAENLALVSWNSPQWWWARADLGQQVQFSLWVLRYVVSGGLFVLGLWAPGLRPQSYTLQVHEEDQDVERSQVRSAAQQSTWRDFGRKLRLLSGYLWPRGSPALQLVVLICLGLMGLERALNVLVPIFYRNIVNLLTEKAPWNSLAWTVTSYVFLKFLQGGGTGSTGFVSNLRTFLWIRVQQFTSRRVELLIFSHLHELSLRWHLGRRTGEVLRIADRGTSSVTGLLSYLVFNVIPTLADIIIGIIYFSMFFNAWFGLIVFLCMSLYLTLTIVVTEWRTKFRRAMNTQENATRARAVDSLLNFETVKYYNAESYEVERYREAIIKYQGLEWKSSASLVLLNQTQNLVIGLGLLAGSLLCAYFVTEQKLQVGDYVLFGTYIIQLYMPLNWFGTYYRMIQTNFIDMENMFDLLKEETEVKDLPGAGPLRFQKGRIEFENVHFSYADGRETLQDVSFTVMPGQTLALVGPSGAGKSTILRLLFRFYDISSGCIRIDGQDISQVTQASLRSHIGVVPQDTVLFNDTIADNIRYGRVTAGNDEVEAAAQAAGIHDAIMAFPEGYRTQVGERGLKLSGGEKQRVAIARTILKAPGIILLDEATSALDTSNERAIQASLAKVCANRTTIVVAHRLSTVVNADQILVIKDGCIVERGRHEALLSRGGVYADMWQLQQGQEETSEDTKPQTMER

[11] = AML differentiation inducers, ER-HoxA9 marrow cells – cell-based, GFP/MAC1 double positive, flow cytometry, validation set, primary screen (AID 588685;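 active = differentiation response of at least 50%, scaled between solvent and reference control, from cells with both markers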;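 note: compound exposure lasts four days before antibody staining and flow analysis; 0% = DMSO wells and 100% = 5 µM fulvestrant positive control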); conditions: hits give high values, normalized: vehicle 0, fulvestrant 100

SMILES	GFP response, % of DMSO [1] [%]	inhibition [2] [%]	superoxide response (% of plate) [3] [%]	aptamer binding inhibition [4] [%]	response [5] [%]	inhibition [6] [%]	response [7] [%]	binding (% of control) [8] [%]	efflux inhibition (fraction of control) [9]	inhibition [10]	differentiation response [11] [%]
CCOc1cc(C=O)ccc1OCCSc1ccc(C)cc1	94.9	9.13	108	4	5.33	-9.69	5.17	98.9	0.08	5%	-16.8
CN1CCN2c3ccccc3Cc3ccccc3C2C1 (centres undefined)	97.6	8.4	99.6	2	4.6	36.1	-3.99	95.6	-0.13	3%	-0.82
CCCCN(CCCC)CCCOC(=O)c1ccc(N)cc1	94.5	0.64	92.8	0	-0.26	6.38	-2.47	104	0.05	9%	1.64
O=C(O)CCNC(=O)c1ccccc1	104	-4.21	94.8	3	3.62	47.5	-1.09	98.7	0.52 (active)	112% (active)	26.2
